Compound activity from PubChem BioAssay.
Most compounds without a hit are left out; they make up all but 6% or so of the library.
D1 ag: Allosteric Agonists of the Human D1 Dopamine Receptor: qHTS; D(1A) dopamine receptor (Homo sapiens), P21728; HEK293 T-REx D1 cells, calcium flux, agonist mode; activation, % at 2 µM; hit rate 1% among 360,000; AID 504660, 2011; in the data active = activation above about 30%; also: 0% is about no effect
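Inducible HEK293 T-REx D1 cells, force-coupled to calcium signalling, were plated at 4000 cells/well with tetracycline and held overnight at 30 C. After no-wash calcium dye loading, compound-evoked calcium rise over 180 s flagged agonists.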
D1 PAM: Potentiators of Human D1 Dopamine Receptor: qHTS; HEK293 TREx D1 cells, calcium flux, dopamine EC20 potentiation; potentiation, % at 10 µM; hit rate 0.036% among 360,000; D(1A) dopamine receptor (Homo sapiens), P21728; in the data active = potentiation above about 30%; also: 0% is about no effect
D1 antagonist: Antagonist of Human D 1 Dopamine Receptor: qHTS; hit rate 3.2% among 360,000; D(1A) dopamine receptor (Homo sapiens), P21728; HEK293 TREx D1 cells, calcium flux, dopamine EC80; active compounds read low; activity change, negative = inhibition, % at 10 µM; in the data active = activity change below about -30%; also: % is scaled to controls: 0 for no effect and ±100 for the full control effect
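Calcium flux readout: force-coupled, inducible Hek293 Trex D1 line, cells induced overnight at 30 C with tetracycline, dye-loaded 30–90 min at RT. Antagonism scored against EC80 dopamine challenge given 180 s after compound.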
D3 antag: qHTS of D3 Dopamine Receptor Antagonist: qHTS | D3R cells, DiscoveRx beta-arrestin luminescence, antagonist mode; active compounds read low | max response, negative = inhibition, % | hit rate 2.5% among 360,000 | AID 652054, 2013; in the data active = max response below about -50%; inconclusive = no clear call, values can overlap the other calls; also: % is scaled to controls: 0 for no effect and ±100 for the full control effect
Target sequence (P35462 whole entry, looked up): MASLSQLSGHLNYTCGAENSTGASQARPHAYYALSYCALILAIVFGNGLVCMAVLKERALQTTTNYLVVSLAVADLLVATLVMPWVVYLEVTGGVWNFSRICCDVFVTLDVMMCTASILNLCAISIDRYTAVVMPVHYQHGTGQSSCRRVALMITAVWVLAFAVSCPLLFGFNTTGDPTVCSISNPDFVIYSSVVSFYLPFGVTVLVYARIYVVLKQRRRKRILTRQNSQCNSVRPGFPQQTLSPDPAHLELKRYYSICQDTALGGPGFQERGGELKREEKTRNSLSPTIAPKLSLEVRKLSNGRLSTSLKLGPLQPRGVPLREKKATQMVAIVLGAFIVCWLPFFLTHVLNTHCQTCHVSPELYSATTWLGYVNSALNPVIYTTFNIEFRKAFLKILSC
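Cells plated overnight at 1500 cells/well, then exposed to library compounds with dopamine controls for 90 minutes at 37 degrees C. DiscoveRx reagent added for 30–60 minutes at room temperature; luminescence read, quantitative HTS format.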
DRD3 agonist: qHTS of D3 Dopamine Receptor Agonist: qHTS; D3R DiscoveRx beta-arrestin cells, luminescence, 90 min; D(3) dopamine receptor (Homo sapiens), P35462; hit rate 0.58% among 410,000; max activation, %; in the data active = max activation above about 30%; also: 0% is about no effect
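Cells at 1500/well, incubated overnight, then treated with pinned compounds (dopamine as control) for 90 min at 37 degrees C. DiscoveRx reagent added for 30 - 60 minutes at room temperature; luminescence read.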
Starred values were filed as active, the others as inactive; ? = inconclusive; . = no result given.

SMILES | D1 ag | D1 PAM | D1 antagonist | D3 antag | DRD3 agonist
O=C(Nc1ccc(N2CCOCC2)cc1)Nc1ccc(Cl)c(Cl)c1 | 17 | -4 | -31* | -15 | 3
Cc1nnc(N2CCN(c3ccc(Cl)cc3)CC2)c2c1nnn2Cc1ccc(F)cc1 | 2 | -2 | 7 | . | 7
CCn1c(=O)c2cc(C(=O)NCc3cc(OC)ccc3OC)sc2c2ccccc21 | 3 | -1 | -22 | . | -10
O=C(C1=C(O)C(=O)N(c2ncccn2)C1c1cccc(Cl)c1)c1ccco1 (configuration not stated) | 1 | -3 | 4 | -74* | -3
Clc1ccc(OCCOCCN2CCCCC2)c(Br)c1 | 20 | -11 | -45* | 46 | -2
c1ccc(CCNc2nc(-c3ccccc3)cs2)cc1 | . | . | . | . | 6
O=C(COCc1cc(-c2ccc(F)cc2)on1)Nc1cc(F)ccc1F | 7 | -4 | -1 | . | -6
COc1ccc(C(=O)Nc2ccc(Nc3ccccc3)cc2)cc1OC | -1 | -10 | -37* | -3 | 1
COc1cccc(N/C(N)=N/c2nc(C(F)(F)F)cc(C(F)(F)F)n2)c1 | 6 | 4 | -14 | 3 | 0
COc1ccccc1/C=C/CN1CCC(Oc2ccc(C(=O)N3CCCCC3)cc2)CC1 | 6 | 1 | -9 | -105* | -50
Cc1cccc(NS(=O)(=O)c2c(C)nc3sccn3c2=O)c1C | 8 | -5 | -7 | . | 0
Cn1c(=O)oc2cc(S(=O)(=O)NC(Cc3ccccc3)C(=O)NCc3ccccc3Cl)ccc21 (configuration not stated) | 1 | -3 | 5 | . | -9
CCCCCN1C=CC=C/C1=C\C=C(C#N)C#N | 71* | 4 | 2 | -11 | 3
COC(=O)[C@H](CCSC)NC(=O)Cn1ccc(N)nc1=O | 2 | -2 | . | -51* | -3
COc1ccc(C2NC(=O)NC(C)=C2[N+](=O)[O-])cc1 (configuration not stated) | -2 | -9 | -5 | 13 | 7
CC1CCN(S(=O)(=O)N2CCC(C(=O)NCc3ccc4c(c3)OCO4)CC2)CC1 | 1 | -7 | -5 | 4 | 3
CC1CCCC/C1=N\Nc1ccc(S(N)(=O)=O)cc1[N+](=O)[O-] (configuration not stated) | 6 | -3 | -30* | 15 | 0
O=C(CNC(=S)N(CCCN1CCOCC1)Cc1cccs1)NCc1ccc(Cl)cc1 | 1 | 3 | -6 | -21 | -1
COC(=O)c1c(NC(=O)c2cc(=O)c3ccc(C)c(C)c3o2)sc2c1CCCC2 | 2 | 1 | -9 | . | 2
CN(C)c1ccc(/C=C2\CCC/C(=C\c3ccccc3)C2=O)cc1 | 91* | 0 | -19 | -3 | 8
CC(C)c1ccc(NC(=O)C2CCCN2S(=O)(=O)c2ccccc2F)cc1 (configuration not stated) | 5 | -10 | -34* | 10 | -2
C[C@@H]1CN([C@@H](C)CO)S(=O)(=O)c2ccc(/C=C/c3ccccc3)cc2O[C@@H]1CN(C)Cc1ccc(C(=O)O)cc1 | . | . | . | 9 | 38*
COc1ccc(C(=O)NC2CC3CCCC(C2)N3Cc2ccccc2)cc1OC (configuration not stated) | 2 | -2 | -33* | -94* | -25
COc1ccccc1Cn1cc(C(=O)c2ccc(C)cc2)c(=O)c2cc(C)ccc21 | 4 | -4 | -3 | . | 5
Cc1cc(C)c(O)c(CN(C)Cc2cc(Cl)cc(Cl)c2O)c1 | . | . | . | 17 | 41*
SMILES | D1 ag | D1 PAM | D1 antagonist | D3 antag | DRD3 agonist
Cc1cccc(-n2cc(-c3ccccc3)c3c(=O)[nH]cnc32)c1 | -1 | -8 | -45* | 11 | 5
CCOC(=O)c1ccc(NS(=O)(=O)c2ccc3c(c2)OCCO3)cc1 | 25 | -6 | -36* | . | -10
CCN(CC)CCCNC(=O)c1oc2c(c1C)-c1nn(Cc3ccc(Cl)cc3)cc1CC2 | 17 | -2 | -3 | . | -23
Cc1ccc(NS(=O)(=O)c2ccccc2)c(C)c1 | 2 | 4 | -6 | . | .
CCN(CC)CCNC(=O)c1ccc(NC(=O)c2cc(S(=O)(=O)N3CCCCC3)ccc2C)cc1 | 0 | 0 | -37* | -12 | 1
CC(=O)c1ccc(N2CCN(S(=O)(=O)c3ccc(-c4cc(C)no4)s3)CC2)cc1 | 9 | -8 | -22 | 14 | 2
OC(COc1cccc2ccccc12)CN1CCN(c2ccc(Cl)cc2)CC1 (configuration not stated) | 1 | -1 | -16 | -4 | -7
COc1cc(S(=O)(=O)n2c(C)nc3ccccc32)ccc1F | 0 | -6 | -9 | -21 | -6
CC(C(=O)NC1CCCC1)N(C(=O)CS(=O)CC(=O)Nc1ccc(F)cc1)c1ccc2c(c1)OCCO2 (configuration not stated) | -1 | 0 | -52* | 1 | 12
CN(C)c1ccc(/C=C2\SC(=O)N(CCc3nnc(N)s3)C2=O)cc1 | 62* | -8 | 4 | 18 | 11
O=C(Nc1ccccc1)C1CCCCN1S(=O)(=O)c1ccccc1 (configuration not stated) | 3 | -7 | -5 | 0 | 1
C[C@@H](CN1C2=NC[C@H](C)N2C[C@H]1Cc1ccc(O)cc1)NC(=O)CCC1CCCCC1 | -3 | -4 | 1 | -66* | -84
CCOc1ccc(C(=O)Nc2cccc(OCc3cc(=O)n4ccccc4n3)c2)cc1 | -2 | -3 | -17 | . | -12
Fc1cc(NCc2ccccc2)nc(NCc2ccccc2)n1 | 9 | -4 | -13 | -2 | -4
CC(=O)N(/N=C/c1ccc([N+](=O)[O-])o1)c1nc2ccccc2c(=O)n1-c1ccccc1 | 1 | -4 | 0 | -54* | -22
COc1cc([C@@H]2[C@H]3CNCC=C3C(C#N)=C(N)C2(C#N)C#N)ccc1OC(C)C | 3 | -2 | -12 | 2 | 3
CC(C)(C)c1ccc(C(=O)N2CCN(Cc3cc(=O)n4nc(-c5ccccc5F)sc4n3)CC2)cc1 | 1 | 4 | 0 | . | -3
O=C(Nc1nnc(SCc2ccccc2F)s1)c1ccco1 | 3 | -7 | -82* | 17 | 10
O=C(COC(=O)/C=C/c1ccc(C(F)(F)F)cc1)NC1CC1 | 9 | 1 | -26 | -64* | -1
C#CC(=O)N(c1ccc(OC)c(OC)c1)C(C(=O)NC1CCCC1)c1cccs1 (configuration not stated) | 1 | 2 | 9 | -72* | -5
Cc1cc(C)n(-c2cc(N3CCN(S(=O)(=O)c4ccc5ccccc5c4)CC3)ccc2[N+](=O)[O-])n1 | 1 | 1 | -13 | -55* | 1
COc1cccc(C(C)(O)c2nc(-c3ccc(S(C)(=O)=O)cc3)cs2)c1 (configuration not stated) | . | . | . | -13 | 80*
O=S(=O)(NCCN1CCCC1)c1cccc2cccnc12 | 1 | -1 | -5 | ? | -14
CCn1c(COc2ccccc2C)nnc1SCC(=O)Nc1ccc2c(c1)OCCO2 | -1 | -9 | 5 | 12 | -3
